# In the library only some 3.6% were active in any assay of this set; here they are far more common.
# Wnt act: Wnt/beta-catenin pathway activators, primary screen, cell-based, plate reader, single point. activation, % at 9.35 µM. Wnt/beta-catenin reporter cell assay, activator. 300,000 compounds, 1.2% hits; in the data active means activation above about 30%, passing the limit was not always enough; inconclusive means no clear call, values can overlap the other calls;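 further: 0% = neutral control wells and 100% = positive control wells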
# MITF TRPM1 HTS: activators of MITF-driven TRPM1 promoter reporter, primary screen, cell-based, SK-MEL-5, luciferase, single point; SK-MEL-5 TRPM1-promoter luciferase, 24 h; % of positive control, neutral wells = 0; activation, % at 12.5 µM; 300,000 compounds, 0.75% hits; AID 588334, 2011;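 active means mean activation of at least 80% with every replicate also reaching 80%; inconclusive means mean reaches 80% but some replicate falls short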;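 further: 0% = neutral control wells and 100% = parthenolide positive control wells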
# PHOSPHO1 block: PubChem AID 1565; inhibition, % at 13.3 µM; 290,000 compounds, 1.1% hits; recombinant PHOSPHO1, absorbance phosphatase assay; in the data active means inhibition above about 60%
# APOBEC3G inh: APOBEC3G DNA deaminase inhibitors, primary screen, biochemical, fluorescence, single-stranded DNA substrate, uHTS; 330,000 compounds, 0.28% hits; AID 493012, 2011; inhibition, % at 20 µM; recombinant A3G, ssDNA deamination FAM/TAMRA fluorescence;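 active means inhibition of at least 40% at 20 µM, with no more than 30% in the related APOBEC3A deaminase screen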;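 further: plate controls were DMSO wells with A3G for no effect and wells lacking A3G enzyme for full effect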
# Target sequence (Q9HC16 whole entry, looked up): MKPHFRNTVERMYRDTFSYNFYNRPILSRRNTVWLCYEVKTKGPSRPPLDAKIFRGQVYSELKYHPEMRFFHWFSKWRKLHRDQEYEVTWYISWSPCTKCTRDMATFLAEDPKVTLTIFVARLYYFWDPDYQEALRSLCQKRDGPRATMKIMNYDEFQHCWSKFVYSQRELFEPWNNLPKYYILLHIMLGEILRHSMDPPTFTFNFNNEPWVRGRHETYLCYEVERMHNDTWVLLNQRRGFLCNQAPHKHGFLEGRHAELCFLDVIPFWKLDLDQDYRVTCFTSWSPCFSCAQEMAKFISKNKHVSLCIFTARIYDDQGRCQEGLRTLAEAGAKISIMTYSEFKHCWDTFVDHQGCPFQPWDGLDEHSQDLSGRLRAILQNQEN
# APOBEC3A inh: APOBEC3A ssDNA deaminase inhibitors, primary screen, selectivity assay for APOBEC3G inhibitor project, biochemical, FAM/TAMRA oligo cleavage fluorescence; recombinant A3A, FAM/TAMRA ssDNA deamination fluorescence; DNA dC->dU-editing enzyme APOBEC-3A (Homo sapiens), P31941; inhibition, % at 20 µM; 330,000 compounds, 0.41% hits;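 active means at least 40% inhibition at 20 µM here, with at most 30% in a related deaminase screen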;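 further: plate controls were A3A with DMSO for no effect and wells lacking A3A enzyme for full effect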
# esBAF inh: Bmi1 luciferase reporter increase in mESCs, primary screen, esBAF inhibitor project, mouse ES cells, Bmi1 luciferase knock-in, single point; reporter increase, % at 12.5 µM; 350,000 compounds, 2% hits; AID 602393, 2012; 24 h; 100% = twice the neutral-well signal; in the data active means activation above about 40%; inconclusive means no clear call, values can overlap the other calls;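 further: 0% = median of the plate's neutral control wells and 100% = double that signal; a rise in the Bmi1 reporter signal indicates esBAF inhibition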
# Numbers without * were called inactive; ? = inconclusive; . = no result given.
SMILES,Wnt act,MITF TRPM1 HTS,PHOSPHO1 block,APOBEC3G inh,APOBEC3A inh,esBAF inh
Cc1nn(CCc2n[nH]c(=S)n2C)c(C)c1Br,-7.0,-5.7,85.0*,17.7,-5.3,8.0
CC(C)c1ccc(/C=N/NC(=O)CCNC(=O)c2ccccc2)cc1,-5.2,76.5,20.0,-9.2,-3.1,62.1*
N#C/C(=C/c1ccc(N2CCCCC2)cc1)c1cccc(F)c1,33.4*,20.8,-29.5,-0.1,-0.6,66.2*
COCCN1CCN(C(=O)c2cc(COc3ccc(Cl)cc3OC)on2)CC1,35.7*,79.2,28.0,0.5,-2.5,?
CCNC(=O)C[C@H]1CC[C@H]2[C@H](COc3ccc(NC(=O)Nc4ccccc4Cl)cc3C(=O)N2C)O1,.,.,.,.,.,7.4
Cn1c(NCCc2ccncc2)nc2cc(-c3ccccc3)sc2c1=O,-1.0,.,.,.,.,56.4*
CC(C)(C)C(=O)Nc1nc(-c2ccccc2)ns1,.,.,-5.8,-5.5,-4.4,48.6*
O=C(NC[C@@H]1[C@@H](c2ccccc2)[C@@H](CO)N1Cc1cccnc1)c1ccccn1,.,.,.,.,.,5.8
COc1ccc(NC(=O)Nc2ccc3c(c2)[C@H]2C[C@@H](CC(=O)N4CCCCC4)O[C@@H](CO)[C@H]2O3)cc1,.,.,.,.,.,-0.9
CN(C)C(=O)C[C@@H]1C[C@H]2c3cc(NC(=O)Nc4ccc(C(F)(F)F)cc4)ccc3O[C@H]2[C@H](CO)O1,.,.,.,.,.,-1.4
COc1cc(C)ccc1OCc1cc(C(=O)N2CCCCCC2)no1,9.3,29.2,36.0,0.1,3.3,25.7
COc1ccc(NC(=O)N(C)C[C@@H]2OCCCC[C@@H](C)Oc3ccc(NC(=O)Cc4ccccc4)cc3C(=O)N([C@@H](C)CO)C[C@H]2C)cc1,.,.,.,.,.,-2.0
CO[C@@H]1CN(C)C(=O)c2ccc(NC(=O)c3ccc4c(c3)OCO4)cc2OC[C@H](C)NC[C@@H]1C,.,.,.,.,.,-4.3
COC(=O)C1CCCCN1C(=O)c1ccc2oc(Cc3ccccc3)nc2c1 (stereo not given),22.7,107.9*,26.5,-2.1,1.9,?
C[C@H]1CN([C@@H](C)CO)C(=O)c2cc(C#CCc3ccccc3)cnc2O[C@@H]1CN(C)CC1CCOCC1,.,.,.,.,.,-6.1
COc1ccccc1S(=O)(=O)N[C@@H]1C=C[C@@H](CC(=O)N2CCCCC2)O[C@H]1CO,.,.,.,.,.,-2.2
Cc1cccc(N2CCN(C(=O)c3ccc4nc(N5CCCCC5)sc4c3)CC2)c1C,10.9,34.9,27.3,-6.0,0.5,61.2*
O=C(CNC(=O)c1sc2ccccc2c1Cl)NCc1ccccc1,-0.1,16.6,42.6,-4.3,-0.4,.
C[C@@H]1CN([C@H](C)CO)C(=O)c2cccc(NS(=O)(=O)c3cccs3)c2O[C@@H]1CN(C)CC1CCCCC1,.,.,.,.,.,2.9
c1ccc(-c2cc3nc(NCc4cccs4)ccn3n2)cc1,5.5,.,.,.,.,66.8*
CCOC(=O)c1c(S(=O)(=O)NCC2CCN(Cc3cccc(F)c3)CC2)c(C)n(C)c1C,1.5,-7.5,64.9*,-4.4,-2.3,-4.5
N/N=C1\CCCc2c1[nH]c1ccc([N+](=O)[O-])cc21,-0.1,.,88.2*,10.6,-3.6,.
O=C(NC(=S)Nc1ccccc1)c1ccc(-c2ccccc2)cc1,19.5,46.9,-1.1,-10.7,-1.7,62.2*
COC(=O)[C@]12C[C@H](CC(=O)NCCC(C)C)C(=O)N(CCC3=CCCCC3)C1=C[C@H](C(C)(C)C)O[C@@H]2C,-9.6,.,.,.,.,.
CCCC#Cc1cnc2c(c1)C(=O)N([C@@H](C)CO)C[C@H](C)[C@H](CN(C)C(=O)c1cccnc1)O2,.,.,.,.,.,-3.3
CC1CCC(NC(=O)c2ccc3c(c2)OCO3)CC1 (stereo not given),24.2,1.5,7.7,1.5,2.0,-34.7
CCC(C)c1ccc(NC(=S)NCc2cccs2)cc1 (stereo not given),.,17.0,28.3,-4.9,-2.7,8.3
C[C@@H]1CN([C@@H](C)CO)C(=O)c2cc(-c3cccc(F)c3)cnc2O[C@H]1CN(C)C(=O)c1cnccn1,.,.,.,.,.,2.8

# From PubChem
